Out of some 5,500 compounds screened, about 2,000 (36%) were called active. Another 18% or so got no clear call; they are omitted. Cut-off read from the data, not from the text of the source: active = normalized growth mostly below about 0.91 (no sharp cut-off); inconclusive = no clear call, values can overlap the other calls; inactive = mostly above about 0.92. Some of the results follow.
Assay: chemical genetic growth profiling, strain panel (AID 1159580);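 note: tested at 20 µM; growth read once vehicle control cultures reached saturation at 30 °C; 1 = growth at the plate median or of vehicle wells; lower values mean less growth of the strain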
Settings: growth OD

Measured: normalized growth

Cc1cc(C)cc(OCC2CNC(=O)O2)c1 (configuration not stated)
inactive: S. cerevisiae deletion strains, locus YJR075W, strain HOC1, hits give low values 1.01 | S. cerevisiae deletion strains, locus YKL009W, strain mrt4, hits give low values 1.02 | S. cerevisiae deletion strains, locus YKL068W, hits give low values 1.02 | S. cerevisiae deletion strains, locus YKL085W, strain MDH1 (second series), hits give low values 1.01 | S. cerevisiae deletion strains, locus YKL085W, strain MDH1, hits give low values 1.01 | S. cerevisiae deletion strains, locus YKL160W, strain elf1, hits give low values 0.973 | S. cerevisiae deletion strains, locus YKL190W, strain CNB1, hits give low values 1.01 | S. cerevisiae deletion strains, locus YKR001C, strain vps1, hits give low values 1.01 | S. cerevisiae deletion strains, locus YKR026C, strain gcn3, hits give low values 0.978 | S. cerevisiae deletion strains, locus YKR091W, strain srl3, hits give low values 0.985 | S. cerevisiae deletion strains, locus YLL001W, strain dnm1, hits give low values 0.976 | S. cerevisiae deletion strains, locus YLL026W, hits give low values 0.988 | S. cerevisiae deletion strains, locus YLL041C, strain sdh2, hits give low values 0.972 | S. cerevisiae deletion strains, locus YLR027C, strain aat2, hits give low values 0.985 | S. cerevisiae deletion strains, locus YLR039C, strain RIC1, hits give low values 1.04 | S. cerevisiae deletion strains, locus YLR058C, strain SHM2, hits give low values 1.01 | S. cerevisiae deletion strains, locus YLR102C, strain apc9, hits give low values 1.02 | S. cerevisiae deletion strains, locus YLR113W, strain HOG1, hits give low values 1.03 | S. cerevisiae deletion strains, locus YLR221C, strain rsa3, hits give low values 0.966 | S. cerevisiae deletion strains, locus YLR258W, strain gsy2, hits give low values 0.981 | S. cerevisiae deletion strains, locus YLR262C, strain YPT6 (second series), hits give low values 0.962 | S. cerevisiae deletion strains, locus YLR262C, strain YPT6, hits give low values 1.07 | S. cerevisiae deletion strains, locus YLR268W, strain sec22, hits give low values 1.01 | S. cerevisiae deletion strains, locus YLR320W, strain mms22, hits give low values 0.978 | S. cerevisiae deletion strains, locus YLR330W, strain CHS5, hits give low values 1.01 | S. cerevisiae deletion strains, locus YLR342W, strain FKS1 (second series), hits give low values 1.02 | S. cerevisiae deletion strains, locus YLR342W, strain FKS1, hits give low values 0.982 | S. cerevisiae deletion strains, locus YLR357W, strain rsc2, hits give low values 1.01 | S. cerevisiae deletion strains, locus YLR370C, strain arc18, hits give low values 0.963 | S. cerevisiae deletion strains, locus YLR371W, strain rom2, hits give low values 1.02 | S. cerevisiae deletion strains, locus YLR384C, strain iki3, hits give low values 0.973 | S. cerevisiae deletion strains, locus YLR418C, strain cdc73, hits give low values 1.02 | S. cerevisiae deletion strains, locus YML016C, strain PPZ1, hits give low values 1.01 | S. cerevisiae deletion strains, locus YML032C, strain rad52, hits give low values 1.02 | S. cerevisiae deletion strains, locus YML120C, strain ndi1, hits give low values 0.984 | S. cerevisiae deletion strains, locus YML124C, strain tub3, hits give low values 1 | S. cerevisiae deletion strains, locus YMR058W, strain fet3, hits give low values 0.95 | S. cerevisiae deletion strains, locus YMR078C, strain ctf18, hits give low values 1.02 | S. cerevisiae deletion strains, locus YMR125W, strain sto1, hits give low values 0.979 | S. cerevisiae deletion strains, locus YMR129W, hits give low values 0.984 | S. cerevisiae deletion strains, locus YMR205C, strain PFK2, hits give low values 0.97 | S. cerevisiae deletion strains, locus YMR223W, strain ubp8, hits give low values 1.02 | S. cerevisiae deletion strains, locus YMR231W, strain pep5, hits give low values 0.964 | S. cerevisiae deletion strains, locus YMR263W, strain SAP30, hits give low values 1.01 | S. cerevisiae deletion strains, locus YMR307W, strain GAS1, hits give low values 1.03 | S. cerevisiae deletion strains, locus YNL067W, strain RPL9B, hits give low values 1.02 | S. cerevisiae deletion strains, locus YNL071W, strain lat1, hits give low values 0.983 | S. cerevisiae deletion strains, locus YNL128W, strain TEP1, hits give low values 1.01 | S. cerevisiae deletion strains, locus YNL153C, strain GIM3, hits give low values 1 | S. cerevisiae deletion strains, locus YNL183C, strain NPR1, hits give low values 0.98 | S. cerevisiae deletion strains, locus YNL209W, strain ssb2, hits give low values 0.969 | S. cerevisiae deletion strains, locus YNL233W, strain BNI4, hits give low values 1 | S. cerevisiae deletion strains, locus YNL248C, strain rpa49, hits give low values 0.976 | S. cerevisiae deletion strains, locus YNL250W, strain rad50, hits give low values 1.02 | S. cerevisiae deletion strains, locus YNL271C, strain bni1, hits give low values 1.02 | S. cerevisiae deletion strains, locus YNL298W, strain CLA4, hits give low values 1.02 | S. cerevisiae deletion strains, locus YNL307C, strain MCK1, hits give low values 1.01 | S. cerevisiae deletion strains, locus YNL322C, strain KRE1 (second series), hits give low values 0.975 | S. cerevisiae deletion strains, locus YNL322C, strain KRE1, hits give low values 1.01 | S. cerevisiae deletion strains, locus YNR049C, strain mso1, hits give low values 0.983 | S. cerevisiae deletion strains, locus YNR052C, strain pop2, hits give low values 1.02 | S. cerevisiae deletion strains, locus YOL006C, strain TOP1, hits give low values 1.03 | S. cerevisiae deletion strains, locus YOL012C, strain htz1 1.42 | S. cerevisiae deletion strains, locus YOL147C, strain pex11, hits give low values 1.01 | S. cerevisiae deletion strains, locus YOR001W, strain rrp6, hits give low values 0.984 | S. cerevisiae deletion strains, locus YOR061W, strain CKA2, hits give low values 1.01 | S. cerevisiae deletion strains, locus YOR069W, strain VPS5, hits give low values 1.02 | S. cerevisiae deletion strains, locus YOR070C, strain gyp1, hits give low values 0.969 | S. cerevisiae deletion strains, locus YOR080W, strain dia2, hits give low values 0.991 | S. cerevisiae deletion strains, locus YOR083W, strain WHI5, hits give low values 0.986 | S. cerevisiae deletion strains, locus YOR106W, strain vam3, hits give low values 0.978 | S. cerevisiae deletion strains, locus YOR136W, strain idh2, hits give low values 1.01 | S. cerevisiae deletion strains, locus YOR144C, strain elg1, hits give low values 1.01 | S. cerevisiae deletion strains, locus YOR184W, strain ser1, hits give low values 1.03 | S. cerevisiae deletion strains, locus YOR231W, strain MKK1, hits give low values 1.05 | S. cerevisiae deletion strains, locus YOR265W, strain rbl2, hits give low values 0.975 | S. cerevisiae deletion strains, locus YOR270C, strain vph1, hits give low values 0.939 | S. cerevisiae deletion strains, locus YOR290C, strain snf2, hits give low values 0.982 | S. cerevisiae deletion strains, locus YOR316C, strain cot1, hits give low values 1.02 | S. cerevisiae deletion strains, locus YPL051W, strain arl3, hits give low values 0.979 | S. cerevisiae deletion strains, locus YPL055C, strain LGE1, hits give low values 1.02 | S. cerevisiae deletion strains, locus YPL078C, strain atp4, hits give low values 0.973 | S. cerevisiae deletion strains, locus YPL106C, strain sse1, hits give low values 0.969 | S. cerevisiae deletion strains, locus YPL240C, strain hsp82, hits give low values 0.979 | S. cerevisiae deletion strains, locus YPL241C, strain CIN2, hits give low values 1.01 | S. cerevisiae deletion strains, locus YPL256C, strain CLN2, hits give low values 1.1 | S. cerevisiae deletion strains, locus YPR119W, strain clb2, hits give low values 1.01 | S. cerevisiae deletion strains, locus YPR141C, strain kar3, hits give low values 1.02 | S. cerevisiae deletion strains, locus YPR163C, strain tif3, hits give low values 1.01 | S. cerevisiae deletion strains, locus YPR167C, strain met16, hits give low values 1.01 | S. cerevisiae deletion strains, strain wtn01, hits give low values 1.01 | S. cerevisiae strains, strain wild type, hits give low values 1.01

Reference: PubChem BioAssay AID1159580 (chemical genetic matrix, 2015)
